Measurements: PubChem BioAssay (NCI)
About 83,000 compounds went through this panel and 20% of them were active in at least one assay; those are over-represented in the sample as a whole.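 In brief: 96-well plates, 48 h treatment, single concentration, percent growth endpoint.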 Active and inactive are the calls of the source. Rule for the calls: active = growth percent below 10; inactive = the rest.

Key:
Test in all cases: NCI-60 one-dose screen, 48 h (100 = growth as untreated, 0 = no growth, -100 = all killed)
Conditions in all cases: 10 µM unless noted
NCI-H226 lung = tested on: NCI-H226 lung
NCI-H322M lung = tested on: NCI-H322M lung
HOP-62 NSCLC = tested on: HOP-62 NSCLC
NCI-H460 lung = tested on: NCI-H460 lung
HOP-92 NSCLC = tested on: HOP-92 NSCLC
NCI-H522 lung = tested on: NCI-H522 lung
A549/ATCC NSCLC = tested on: A549/ATCC NSCLC
786-0 renal = tested on: 786-0 renal
COLO 205 colon = tested on: COLO 205 colon
NCI-H23 lung = tested on: NCI-H23 lung

Measured: growth

CC1(C)CC[C@]2(C(=O)O)CC[C@]3(C)C(=CCC4[C@@]5(C)C[C@@H](O)[C@@H]6OC(c7ccc(F)cc7)OC[C@@]6(C)C5CC[C@]43C)C2C1 (stereo not given in full)
active: HOP-92 NSCLC 1.62% | NCI-H522 lung 8.38% | COLO 205 colon -2.36%
inactive: NCI-H226 lung 34.4% | NCI-H322M lung 29% | HOP-62 NSCLC 47.5% | NCI-H460 lung 15.7% | A549/ATCC NSCLC 17% | 786-0 renal 39.6%

CC1(C)CC[C@]2(C(=O)O)CC[C@]3(C)C(=CCC4[C@@]5(C)C[C@@H](O)[C@@H]6OC(c7ccccc7Br)OC[C@@]6(C)C5CC[C@]43C)C2C1 (stereo not given in full)
active: NCI-H460 lung 4.53% | HOP-92 NSCLC -1.51% | COLO 205 colon -36.9%
inactive: NCI-H226 lung 26.7% | NCI-H322M lung 21.2% | HOP-62 NSCLC 30.3% | NCI-H522 lung 12.1% | A549/ATCC NSCLC 16.6% | 786-0 renal 24.9%

N#Cc1c(-c2cccc3ccccc23)cc(-c2cccc(OCC(=O)O)c2)[nH]c1=O
inactive: NCI-H226 lung 93.6% | NCI-H322M lung 96.1% | HOP-62 NSCLC 105% | NCI-H460 lung 101% | HOP-92 NSCLC 98.6% | NCI-H522 lung 97.9% | A549/ATCC NSCLC 94.6% | 786-0 renal 101% | COLO 205 colon 106%

COc1ccc(/C=C2\C(=O)Nc3ccc(Cl)cc32)cc1OCc1ccccn1
inactive: NCI-H23 lung 31.6% | NCI-H322M lung 56% | NCI-H460 lung 26.4% | NCI-H522 lung 81.1% | A549/ATCC NSCLC 41% | COLO 205 colon 77.8%
active: 786-0 renal -18.6%

COc1ccc(C(=O)/C=C/c2cccc(Cl)c2)cc1S(N)(=O)=O
inactive: NCI-H226 lung 38.3% | NCI-H322M lung 10.7% | HOP-92 NSCLC 85.8%
active: HOP-62 NSCLC -37.4% | NCI-H460 lung 3.05% | NCI-H522 lung -50.1% | A549/ATCC NSCLC -81.7% | 786-0 renal -57.3% | COLO 205 colon -65.1%

COc1ccc(/C=C/c2nc3ccccc3n3c(-c4ccc(Cl)cc4)nnc23)cc1
inactive: NCI-H226 lung 95% | NCI-H322M lung 104% | HOP-62 NSCLC 96.8% | NCI-H460 lung 88.6% | HOP-92 NSCLC 69.5% | NCI-H522 lung 64.2% | A549/ATCC NSCLC 90.4% | 786-0 renal 88.8% | COLO 205 colon 92.4%

CCN(CC)c1ccc(/C=N/Nc2nc(-c3ccc(Br)cc3)cs2)c(O)c1
inactive: NCI-H226 lung 31.7% | NCI-H322M lung 96.9% | HOP-62 NSCLC 110% | NCI-H460 lung 89.3% | HOP-92 NSCLC 104% | NCI-H522 lung 17% | A549/ATCC NSCLC 90.5% | 786-0 renal 49.9% | COLO 205 colon 58.3%

COc1cc2nc(SCc3ccccc3)n(-c3ccc(Cl)cc3)c(=O)c2cc1OC
active: NCI-H226 lung -27.3% | NCI-H322M lung 3.77% | HOP-62 NSCLC -69.2% | NCI-H460 lung -47.6% | HOP-92 NSCLC -30.2% | NCI-H522 lung -0.701% | A549/ATCC NSCLC -50.6% | 786-0 renal -57.2% | COLO 205 colon 3.25%

C#CCOc1cc(N(CC)CC)ccc1C(C(=O)NC(C)(C)C)N(C(=O)C1CCc2cc(F)ccc2O1)c1ccc(F)c(Cl)c1 (stereo not given)
inactive: NCI-H226 lung 62.8% | NCI-H322M lung 89.5% | HOP-62 NSCLC 77.5% | NCI-H460 lung 53.2% | HOP-92 NSCLC 48.2% | NCI-H522 lung 60.5% | A549/ATCC NSCLC 65.9% | 786-0 renal 58.7% | COLO 205 colon 63.1%

Cn1cc(-c2cc(N)n3nc(-c4cn(C)c5ccccc45)cc3n2)c2cc(Cl)ccc21
active: NCI-H322M lung -1.12% | HOP-62 NSCLC -52.1% | NCI-H460 lung -50.2% | HOP-92 NSCLC -58.2% | NCI-H522 lung -62.7% | A549/ATCC NSCLC 2.54% | 786-0 renal -86% | COLO 205 colon -80.1%
inactive: NCI-H226 lung 21.5%

C=C1CC[C@@H]2[C@]3(C)COC(c4ccccc4)O[C@@H]3CC[C@@]2(C)[C@@H]1C/C=C1/C(=O)OCC1OC(C)=O (stereo not given in full)
inactive: NCI-H322M lung 62.1% | NCI-H460 lung 15.1%
active: NCI-H23 lung -18.5% | HOP-92 NSCLC -36.3% | NCI-H522 lung -90.2% | A549/ATCC NSCLC 9.46% | 786-0 renal -95.6% | COLO 205 colon -76.4%

COc1cc(CNC(=O)/C=C/c2ccc3c(c2)OCO3)ccc1OCc1cn(-c2cccc(C(F)(F)F)c2)nn1
active: NCI-H226 lung -44.8% | HOP-62 NSCLC 1.47% | HOP-92 NSCLC -37.5% | A549/ATCC NSCLC -3.39% | 786-0 renal -44.7%
inactive: NCI-H322M lung 26.4% | NCI-H460 lung 29.2% | NCI-H522 lung 27% | COLO 205 colon 25.3%

CCCSc1nc(NCCc2c[nH]c3ccccc23)c(C#N)c(-c2ccc(F)cc2)n1
inactive: NCI-H226 lung 32.5% | NCI-H322M lung 82.9% | HOP-62 NSCLC 40.4% | NCI-H460 lung 14.1% | HOP-92 NSCLC 52.1% | NCI-H522 lung 61.3% | A549/ATCC NSCLC 58.6% | 786-0 renal 62.4% | COLO 205 colon 44%

N#Cc1cnn(C(=O)c2ccccc2Br)c1NC(=O)c1ccc(Br)cc1Cl
inactive: NCI-H226 lung 99.2% | NCI-H322M lung 100% | HOP-62 NSCLC 97.9% | NCI-H460 lung 105% | HOP-92 NSCLC 111% | NCI-H522 lung 102% | A549/ATCC NSCLC 93.9% | 786-0 renal 95.8% | COLO 205 colon 102%

CC1(C)CC[C@]2(C(=O)O)CC[C@]3(C)C(=CCC4[C@@]5(C)C[C@@H](O)[C@@H]6OC(c7ccco7)OC[C@@]6(C)C5CC[C@]43C)C2C1 (stereo not given in full)
active: HOP-92 NSCLC -1.27% | COLO 205 colon -86.9%
inactive: NCI-H226 lung 50.6% | NCI-H322M lung 30.1% | HOP-62 NSCLC 43.1% | NCI-H460 lung 19.8% | NCI-H522 lung 20.7% | A549/ATCC NSCLC 18.3% | 786-0 renal 42.7%

O=C(O)Cn1c(O)c(/C=C2/C=c3cc4c(cc3=NC2=O)OCCO4)sc1=S
inactive: NCI-H23 lung 97.7% | HOP-62 NSCLC 105% | NCI-H460 lung 118% | NCI-H522 lung 103% | A549/ATCC NSCLC 114% | 786-0 renal 108% | COLO 205 colon 119%

C#CCOc1ccc(/C=N/Nc2nc(-c3cc4cc(OC)ccc4oc3=O)cs2)cc1OC
active: NCI-H460 lung 8.62% | HOP-92 NSCLC -0.0146%
inactive: NCI-H226 lung 14.2% | NCI-H322M lung 72.2% | HOP-62 NSCLC 71.9% | NCI-H522 lung 42% | A549/ATCC NSCLC 10% | 786-0 renal 74.2% | COLO 205 colon 63.6%

COc1ccc2c(c1)c(-c1cc(N)n3nc(-c4cn(C)c5ccccc45)cc3n1)cn2C
active: NCI-H226 lung -44% | NCI-H322M lung -42.2% | HOP-62 NSCLC -59.6% | NCI-H460 lung -44.5% | HOP-92 NSCLC -75.2% | NCI-H522 lung -64.4% | A549/ATCC NSCLC -44.6% | 786-0 renal -88.3% | COLO 205 colon -83%

C#CCOc1cc(N(CC)CC)ccc1C(C(=O)NC(C)(C)C)N(C(=O)C1CCc2cc(F)ccc2O1)c1cc(C)cc(C)c1 (stereo not given)
active: HOP-92 NSCLC 9.21%
inactive: NCI-H226 lung 33.3% | NCI-H322M lung 66.6% | HOP-62 NSCLC 52.4% | NCI-H460 lung 30.4% | NCI-H522 lung 19.6% | A549/ATCC NSCLC 36.1% | 786-0 renal 36.3% | COLO 205 colon 31.3%

CCOC(=O)/C=C/c1cccc2c1C(=O)NC(C)(c1cc3cc(Br)ccc3oc1=O)N2 (stereo not given)
inactive: NCI-H226 lung 43.3% | NCI-H322M lung 88% | HOP-62 NSCLC 65.6% | NCI-H460 lung 46.1% | HOP-92 NSCLC 40.2% | NCI-H522 lung 29.1% | A549/ATCC NSCLC 40.1% | 786-0 renal 59.4% | COLO 205 colon 46.5%

COc1ccc(C2=NN(c3ccccc3)C(c3ccc(OC)c(OCc4ccccc4)c3)C2)cc1OC (stereo not given)
inactive: NCI-H226 lung 85.4% | NCI-H322M lung 102% | HOP-62 NSCLC 96.7% | NCI-H460 lung 105% | HOP-92 NSCLC 109% | NCI-H522 lung 78.2% | A549/ATCC NSCLC 101% | 786-0 renal 90.9% | COLO 205 colon 115%

CN1CCN(c2ccc(C(=O)/C=C/c3cc(C(F)(F)F)cc(C(F)(F)F)c3)cc2)CC1
active: NCI-H226 lung -42.9% | NCI-H322M lung -81.7% | HOP-62 NSCLC -74.9% | NCI-H460 lung -40.8% | HOP-92 NSCLC -55.2% | NCI-H522 lung -69.6% | A549/ATCC NSCLC -87.8% | 786-0 renal -97.9% | COLO 205 colon -83.4%

CC1[C@H]2[C@H](C[C@H]3[C@@H]4CC=C5c6sc(Nc7ccccc7F)nc6CC[C@]5(C)[C@H]4CC[C@@]32C)O[C@]12CC[C@@H](C)CO2 (stereo not given in full)
active: NCI-H226 lung -29.2% | NCI-H322M lung -31.4% | HOP-62 NSCLC -62.4% | NCI-H460 lung -62.6% | HOP-92 NSCLC -59.2% | NCI-H522 lung -66.5% | A549/ATCC NSCLC -63.5% | 786-0 renal -82.1% | COLO 205 colon -88.3%

CCN(CC)c1ccc(/C=N/Nc2nc(-c3ccc(C)cc3)cs2)c(O)c1
inactive: NCI-H226 lung 63.7% | NCI-H322M lung 98.1% | HOP-62 NSCLC 109% | NCI-H460 lung 111% | HOP-92 NSCLC 108% | NCI-H522 lung 65.2% | A549/ATCC NSCLC 92.2% | 786-0 renal 96.2% | COLO 205 colon 110%

CC1(C)CC[C@]2(C(=O)O)CC[C@]3(C)C(=CCC4[C@@]5(C)C[C@@H](O)[C@@H]6OC(c7ccccc7F)OC[C@@]6(C)C5CC[C@]43C)C2C1 (stereo not given in full)
active: NCI-H460 lung 3.39% | HOP-92 NSCLC 5.75% | NCI-H522 lung 5.45% | COLO 205 colon -44%
inactive: NCI-H226 lung 27.9% | NCI-H322M lung 13.5% | HOP-62 NSCLC 22.1% | A549/ATCC NSCLC 14.2% | 786-0 renal 16.8%
